Columns and labels:
Conditions in all cases: concentration: 1 μM, replicates: in singlicate; n = 1
MST1 = test system: T1, MST1
T1 construct: gene STK4

MST2 = test system: T2, MST2
T2 construct: gene STK3

MST3 = test system: T3, MST3
T3 construct: gene STK24

MST4 = test system: MST4
MTOR = test system: MTOR
MUSK = test system: MUSK
MYLK2 = test system: MYLK2
MYLK4 = test system: MYLK4
MYLK = test system: MYLK
MYO3A = test system: MYO3A
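Also: KINOMEscan kinase panel screen.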

SMILES | %Inh (MST1) [%] | %Inh (MST2) [%] | %Inh (MST3) [%] | %Inh (MST4) [%] | %Inh (MTOR) [%] | %Inh (MUSK) [%] | %Inh (MYLK2) [%] | %Inh (MYLK4) [%] | %Inh (MYLK) [%] | %Inh (MYO3A) [%]
CC(C)Oc1ccc2c(-c3ccnc(Nc4ccc(N5CCN(C)CC5)cc4)n3)cnn2n1 [GW696155] | 0 | 0 | 59 | 16 | 27 | 42 | 61 | 99.6 | 17 | 30
COc1ccc(Nc2nccc(N3CCC(NC(=O)Nc4cc(C)ccc4C)C3)n2)cc1 (stereo not drawn) [GSK1379741] | 0 | 1 | 0 | 0 | 11 | 0 | 0 | 0 | 0 | 0
O=c1cc(N2CCOCC2)nc2n(Cc3cccc(Cl)c3Cl)c(C3CC3)nn12 [GSK2358994] | 0 | 41 | 4 | 0 | 0 | 0 | 0 | 0 | 14 | 0
O=C1NC(=O)C(N2CCc3ccccc32)=C1c1cccc(Cl)c1 [SB-408010] | 0 | 63 | 4 | 0 | 0 | 0 | 0 | 0 | 8 | 9
[2H]C([2H])(c1cccc(C(F)(F)F)c1C)n1ccn2c(=O)nc(N3CCOCC3)cc12 [GSK2336394] | 2 | 0 | 11 | 0 | 18 | 8 | 0 | 0 | 12 | 4
CSc1ccc(-c2cc3ncnc(SCC(=O)O)c3s2)cc1 | 13 | 20 | 22 | 7 | 36 | 0 | 0 | 9 | 0 | 0
Fc1ccc(-c2ncn(CCCN3CCOCC3)c2-c2ccccn2)cc1 [SB-211742] | 2 | 32 | 9 | 0 | 27 | 0 | 3 | 0 | 0 | 0
CN(C1=C(c2ccccc2)C(=O)NC1=O)c1ccccc1 [SB-334860] | 0 | 6 | 7 | 0 | 28 | 0 | 11 | 19 | 11 | 33
Cc1ccc(NC(=O)c2ccnc(N3CCN(C)CC3)c2)cc1-c1ccc(C(=O)NCC2CC2)cc1 [GW775604] | 27 | 11 | 0 | 0 | 0 | 4 | 0 | 0 | 0 | 0

From publication PMC5540273 (PLoS ONE, 2017)
